ssDAF12 agonist – activates DAF-12 receptor from parasite S. stercoralis | HEK293 ssDAF-12/GRIP1 lit1-tk-luc reporter, luminescence; % of 3 µM dafachronic acid response | activation, % at 6.8 µM | 370,000 tested, 1% active;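 active = activation above the mean over all tested compounds plus 3 SD, cut at about 0.9% in these data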;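 note: 0% = DMSO-only wells and 100% = 3 µM delta7-dafachronic acid wells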
hcDAF-12 act – activates DAF-12 receptor from parasite H. contortus; HEK293 hcDAF-12 lit1-tk-luc reporter, luminescence; 0% DMSO, 100% Δ7-dafachronic acid; activation, % at 6.8 µM; 370,000 tested, 1.4% active;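 active = activation above the mean of all tested compounds plus 3 SD, cut at about 5.5% in these data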;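 note: 100% = response to 3 µM Δ7-dafachronic acid high control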
DAX1 inh-1 – NR0B1 (DAX1) inhibition; AID 504766; 340,000 tested, 0.99% active; HEK293 Gal4-DAX1 luciferase reporter, luminescence; inhibition, % at 6.75 µM; P51843;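 active = inhibition above the mean over all tested compounds plus 3 SD, cut at about 4.2% in these data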;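 note: 0% = DAX1-transfected cells with DMSO and 100% = empty-vector control cells with DMSO; inhibition shows as a rise in luminescence from relieved DAX1 repression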
hgDAF12 agonist – activates the H. glycines DAF-12 receptor ligand-binding domain; HEK293 GAL4-hgDAF12 UAS-luciferase reporter, agonist luminescence; normalized to butyrate control; activation, % at 6.8 µM; 370,000 tested, 1.8% active; AID 687014;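 active = activation above a cutoff set at the mean of all screened compounds plus 3 SD, cut at about 10% in these data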;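 note: 0% = DMSO wells and 100% = sodium butyrate wells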
DAX1 inh-2 – DAX1 (NR0B1) inhibition, primary screen. HEK293T StAR-luciferase reporter, SF-1/DAX-1 repression relief. inhibition, % at 6.8 µM. 370,000 tested, 1.1% active. AID 652010;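 active = inhibition above the mean over all tested compounds plus 3 SD, cut at about 3.6% in these data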;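 note: 0% = DAX-1 cells with DMSO and 100% = cells lacking DAX-1 with DMSO; higher inhibition means more luminescence from relief of DAX-1 repression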
LXRb hcDAF ctr – LXR-beta agonism as hcDAF-12 counter-screen; shares compounds with hcDAF-12 act; HEK293 Gal4-LXR tk-luc reporter, luminescence, 24 h; normalized: DMSO 0%, positive control 100%; activation, % at 6.8 µM; 3,400 tested, under 10 active; AID 743027;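 active = mean percent activation of the reporter above a cutoff set as the average over tested compounds plus their standard deviation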
Target sequence (P55055 whole entry, looked up, the tested form may be a part): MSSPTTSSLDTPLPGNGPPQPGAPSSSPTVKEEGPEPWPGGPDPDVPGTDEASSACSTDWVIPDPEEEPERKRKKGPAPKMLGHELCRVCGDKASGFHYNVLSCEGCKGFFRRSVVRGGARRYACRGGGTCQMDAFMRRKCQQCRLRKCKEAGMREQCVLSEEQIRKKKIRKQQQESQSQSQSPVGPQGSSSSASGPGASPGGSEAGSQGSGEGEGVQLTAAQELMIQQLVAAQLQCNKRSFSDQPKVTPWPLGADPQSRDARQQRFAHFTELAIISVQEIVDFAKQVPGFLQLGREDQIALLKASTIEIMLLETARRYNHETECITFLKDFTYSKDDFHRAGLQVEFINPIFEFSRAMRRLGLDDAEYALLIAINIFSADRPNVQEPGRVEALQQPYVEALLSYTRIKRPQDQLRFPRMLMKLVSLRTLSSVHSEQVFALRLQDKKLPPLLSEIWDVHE
hcDAF12 conf – confirmation of H. contortus DAF-12 agonists | shares compounds with hcDAF-12 act | HEK293 hcDAF-12 lit1-tk-luc reporter, luminescence; % of Δ7-dafachronic acid response | activation, % at 6.8 µM | 3,400 tested, 61% active;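 active = mean activation across triplicate tests above the threshold derived from the earlier primary screen, cut at about 5.5% in these data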;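 note: 0% = DMSO only wells and 100% = 3 µM Δ7-dafachronic acid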
The depositor's hits bear a star; . = not tested or not shown. In the library only some 4.1% were active in any assay of this set; here they are far more common.

SMILES	ssDAF12 agonist	hcDAF-12 act	DAX1 inh-1	hgDAF12 agonist	DAX1 inh-2	LXRb hcDAF ctr	hcDAF12 conf
CC1CC(C)CN(C(=O)CSCC(=O)Nc2nc(-c3cccs3)cs2)C1 (configuration not stated)	1	8.2*	0	7	1	0	5
O=C(/C=C/Nc1cccc(F)c1)c1ccco1	1.4*	8.8*	3	12*	3	1	8.1*
CCOc1ccc(NCc2cc3cc(OC)ccc3[nH]c2=O)cc1	-1	2	-2	0	1	.	.
CCOC(=O)C1=C(CSc2nc(-c3ccccc3)ccc2C#N)OC(N)=C(C#N)C1c1cccnc1 (configuration not stated)	1.3*	7.2*	2	12*	3	1	9.4*
COc1cc(C2c3c(c(C)c(C)oc3=O)Oc3c(C)c(C)oc(=O)c32)ccc1OS(=O)(=O)c1ccc(C)cc1	-1	-2	0	-2	1	.	.
c1ccc2oc(SCc3nc4ccccc4s3)nc2c1	1.9*	10*	4.4*	8	2	1	11*
O=C(Cc1ccccc1F)N1CCC(n2nnc3ncccc32)CC1	-1	-1	.	2	-1	.	.
COCCn1c(SCC(=O)N2CCCCCC2)nc2c([nH]c3ccccc32)c1=O	0	7.2*	1	3	1	0	0
COc1cccc(N/C=C/C(=O)c2ccc(OC)c(OC)c2)c1	-1	-2	2	2	0	.	.
CCc1nc2ccc(C(=O)Nc3ccc4c(c3)OCC(=O)N4)cn2c1N(C)C(=O)Cc1ccccc1	-1	-2	.	3	0	.	.
CSc1nnc2sc3cc(C)ccc3n12	0	9.6*	1	7	-1	0	5
Cc1cnc(NC(=O)Nc2ccc(OCc3ccccc3)cc2)c(Br)c1	0	7.3*	0	6	0	0	2
Nn1c(SCC(=O)Nc2ccccc2-c2ccccc2)nnc1-c1cc(-c2ccc(Cl)cc2)n[nH]1	-1	-3	.	-1	-1	.	.
Cn1c(C(=O)N2CCN(Cc3ccc4c(c3)OCO4)CC2)cc2sccc21	-2	-3	1	-3	-1	.	.
O=S1(=O)CC(N2CCN(CC3CC3)CC2)CN1CCc1ccccc1 (configuration not stated)	0	1	.	0	0	.	.
CCCC#Cc1ccc2c(c1)COc1c3ccccc3nn1-2	2.6*	11*	5.5*	17*	4.1*	2	12*
Cc1cc(C(=O)COC(=O)c2ccc(N)c([N+](=O)[O-])c2)c(C)n1Cc1ccc2c(c1)OCO2	-1	1	0	-1	0	.	.
O=C(Nc1ccc(F)c([N+](=O)[O-])c1)C(=O)c1c(O)[nH]c2ccccc12	0	6.9*	4	2	0	0	4
Clc1cccc(CN2CCc3c([nH]c4ccccc34)C2)c1Cl	-1	7.0*	1	1	0	0	-1
CCc1ccc(N=Nc2ccc(O)c3[nH]cnc23)cc1	1.0*	7.8*	5.3*	8	1	0	8.6*
CCOC(=O)N1CCC(n2c(SCC(=O)NCc3ccccc3)nc3ccccc3c2=O)CC1	-2	-1	-2	-1	-1	.	.
CC(=O)c1ccc(N2Cc3ccccc3C2=NC(=O)c2cccs2)cc1	0	6.6*	0	12*	4	0	4
CCc1ccc(/C=C/C(=O)C2C(=O)c3ccccc3C2=O)cc1	1.0*	8.8*	0	7	3	0	5.9*
Cc1ccc2nc(-c3ccc(SCC(=O)N4CCc5ccccc54)nc3)[nH]c2c1	0	7.1*	1	5	1	1	6.4*
O=C(NC1CCCCCC1)c1ccc(Cl)c(S(=O)(=O)N2CCOCC2)c1	-1	-1	-1	1	0	.	.
SMILES	ssDAF12 agonist	hcDAF-12 act	DAX1 inh-1	hgDAF12 agonist	DAX1 inh-2	LXRb hcDAF ctr	hcDAF12 conf
CC(C)C[C@@H]1COc2cc(Br)ccc2S(=O)(=O)N1Cc1cn(Cc2ccc(F)cc2)nn1	-1	-2	.	1	1	.	.
C#CCNC(=O)C[C@H]1C[C@@]2(C(=O)OC)C(=C[C@H](COCc3ccccc3)O[C@@H]2C)N(CCC2=CCCCC2)C1=O	-1	-1	.	-2	0	.	.
CCN(CC)C(=O)C1=C(C)N(CCC2=CCCCC2)C(=O)C(CC(=O)NCc2cccs2)C1 (configuration not stated)	-1	0	2	-1	0	.	.
COc1ccc(O)c(-c2cc(-c3ccc(F)cc3)n[nH]2)c1	1.0*	7.6*	2	9	1	1	6.3*
Cc1ccc(OCC(=O)c2c(N)n(C)c(=O)n(C)c2=O)c([N+](=O)[O-])n1	-1	1	0	2	-1	.	.
O=C(NC(=S)Nc1nc2c(ccc3ccccc32)s1)c1cccs1	0	9.0*	1	6	-1	0	5.9*
Cc1cc2nc(-c3ccc(Cl)cc3)c(Cc3ccsc3)n2c(C)c1Br	0.9*	6.8*	.	2	-1	0	3
COc1cc(SC)ccc1C(=O)Nc1ccccc1	0	7.7*	2	9	2	1	8.3*
COc1ccc(OC)c(NC(=O)C2(C)CCN2C(=O)Cc2ccc(Cl)cc2Cl)c1 (configuration not stated)	-2	0	.	-2	-1	.	.
COC(=O)[C@]12C[C@H](CC(=O)NCCC(C)C)C(=O)N(Cc3ccccc3)C1=C[C@H](C1CCCC1)O[C@@H]2C	-1	1	.	1	1	.	.
O=C(Nc1ccc(F)cc1F)c1ccc2nc(N3CCOCC3)sc2c1	-1	-1	-1	-2	0	.	.
Cc1ccc(NC(=S)NC2CCN(Cc3ccccc3)CC2)cc1C	-1	-1	0	0	0	.	.
COC(=O)c1cc2c(s1)-c1ccc(OC)cc1CC2	0	7.1*	7.7*	6	1	0	4
Cc1ccc(S(=O)(=O)Nc2c(C(=O)O)[nH]c3ccccc23)c(C)c1	1.1*	6.7*	2	5	0	0	2
CC1=C(C(=O)N2CCCCCC2)CC(CC(=O)NCc2ccco2)C(=O)N1Cc1ccccc1 (configuration not stated)	-1	-1	.	0	0	.	.
COC(=O)[C@@]12C[C@@H](CC(=O)N3CCN(C(=O)C4CC4)CC3)C(=O)N(CCc3ccc(OC)c(OC)c3)C1=CCC(C)(C)C2	-1	-2	.	1	0	.	.
O=C(Nc1cccc2cccnc12)c1ccc(Cl)cc1	1.2*	6.7*	1	3	1	0	7.6*
N#CC(c1ccccc1O)N1N=C(c2ccccc2)CC1c1ccccc1 (configuration not stated)	1.6*	9.2*	4	8	1	1	7.3*
CCOC(=O)CCC(=O)N1CCOCCN(C(=O)CCC(=O)OCC)CCOCC1	-2	0	1	1	0	.	.
O=C(NCCSC1CCCCC1)c1ccccc1	0	1	0	5	2	.	.
COc1ccc(C(O)c2ncc(-c3ccccc3F)[nH]2)cc1 (configuration not stated)	-1	0	.	6	0	.	.
